Our source for the inhibition values is PubChem BioAssay AID504329 (Southern Research Specialized Biocontainment Screening …, 2011).

Out of some 340,000 compounds screened, about 1,000 (0.29%) were called active. Not all results are given here. Potency and affinity values are given separately. Unmarked numbers belong to inactive results. Rule as the data show it: inconclusive = inhibition above about 27% without an active follow-up result; inactive = below that.

A short description of this experiment: NS1A inhibition, H1N1 influenza, cell based functional assay (AID 504329). The following applies: percent inhibition, at 12.5 µM, hits give high values.
`CN1C(C(=O)NCCc2cccs2)CC2Cn3c(nc4cc5ccccc5cc43)C21` (stereo unspecified): the inhibition was 1.77%. Turning to `CSc1cccc(CN2CCN(CCc3ccccc3)C(CCO)C2)c1` (stereo unspecified), the inhibition was -1.46%. To `CN(CCO)c1cc(N2CCN(C(=O)c3ccco3)CC2)c2nonc2c1[N+](=O)[O-]` belongs -1.02%. The value for `O=C(c1cc(-c2ccccc2Cl)on1)N1CCN(C(=O)c2ccco2)CC1` was 9.97%; that for `O=C(c1ccco1)N1CCN(CCCCN2C(=O)c3ccccc3C2=O)CC1` was -6.16%; that for `O=C(c1ccco1)N1CCN(C2=NS(=O)(=O)c3ccccc32)CC1` was -26.1%. The value for `COc1ccc(C)cc1-n1nnnc1SCc1csc(C)n1` was -0.01%; that for `O=C(Cc1ccc2c(c1)OCCO2)Nc1cc(C(F)(F)F)ccc1N1CCOCC1` was -15.4%. Take `O=C(CC(O)(CC(=O)OCc1ccccc1)C(=O)OCc1ccccc1)OCc1ccccc1`: the inhibition was 10.3%. Regarding `O=C1/C(=C\c2cccc(O)c2O)SC(=S)N1Cc1ccccc1`, the inhibition was 11.5%.

As to `O=C1/C(=C/c2ccc(O)c([N+](=O)[O-])c2)SC(=S)N1Cc1ccccc1`, the inhibition is 8.28%. The value for `O=C(c1ccncc1)C12CN3CN(CN(C3)C1)C2` was -2.7%.

Regarding `COc1cc(/C=N\NC(=O)CN2CCOCC2)ccc1OCC(=O)Nc1ccc(C)c(C)c1`, the inhibition was 0.68%. To `C/C(=N\N1CCN(Cc2ccc(Cl)cc2)CC1)c1ccc([N+](=O)[O-])cc1` belongs 1.56%. The value for `CC(O)(Cc1ccccn1)Cc1ccccn1` was 3.66%; that for `CC(c1ccccn1)C(C)(O)C(C)c1ccccn1` (stereo unspecified) was -2.07%; that for `COc1ccccc1N1CCN(Cc2ccc(OC)c(OC)c2OC)CC1` was 0.22%. As for `COc1ccccc1N1CCN(Cc2cccc(OC)c2O)CC1`, the inhibition is 0.66%. The value for `COc1ccccc1N1CCN(Cc2cc3c(cc2Br)OCCO3)CC1` was 3.4%; that for `COc1ccccc1N1CCN(Cc2cccc(OC)c2OC)CC1` was -12%. To `Cc1onc(COc2ccccc2O)c1Br` belongs -2.44%; to `Cc1cccc(NC(=O)C2CCCN(S(=O)(=O)c3ccc4[nH]c(=O)ccc4c3)C2)n1` (stereo unspecified), 5.77%.

For the molecule `CC(C)C(NC(=O)c1ccc(C(C)(C)C)cc1)C(=O)NC1=NCCS1` (stereo unspecified), the inhibition is 8.12%.

On to `c1cc(-c2ccncc2)ccn1`, for which the inhibition is -1.52%. The value for `Oc1cncc(-c2cccnc2)c1` was -6.57%.

With `c1cncc(-c2cnc3ccccc3c2)c1`, the inhibition is -4.39%. As to `CN(C)c1ccc(-c2cc(O)c3ncccc3c2)cc1`, the inhibition was 21.2%.

Take `CC1(c2nnc(-c3ccc(Cl)cc3)o2)CC(c2c(Cl)cccc2Cl)=NO1` (stereo unspecified): the inhibition is -2.35%. The value for `Cc1ccc(NC(=S)NCc2ccccc2)c(C)c1` was -7.15%; that for `O=C(Cc1ccccc1)Nc1cc(C(=O)c2ccccc2)ccc1N1CCOCC1` was -3.63%; that for `COc1ccc(C(=O)NCCNc2nc3ccc(C)cc3cc2C#N)cc1` was -6.86%. To `CN(CC1CCCN(CCc2ccc(Cl)cc2)C1)C(=O)CC(F)(F)F` (stereo unspecified) belongs -8.18%; to `Cc1ccc(CNC(=O)C2CCC(=O)N(CCc3ccc(Cl)cc3)C2)s1` (stereo unspecified), -10%; to `COc1ccc(C(=O)NC(C)CCCC(C)(C)O)cc1OC1CCN(C(C)=O)CC1` (stereo unspecified), -0.26%. With `Clc1ccc(-c2noc(COc3ccccc3)n2)cc1`, the inhibition is -0.74%.

With `C/C(=N\NC(=O)C(c1ccccc1)c1ccccc1)c1ccccn1`, the inhibition is -11.5%. To `C/C(=N/NC(=O)CNC(=O)c1ccccn1)c1ccc([N+](=O)[O-])cc1` belongs -5.71%; to `CCOc1ccc(C(=O)NCCN2CCCCC2)c(OCC)c1`, -19.7%; to `Cc1ccc(NC(=O)CN(C)C(=O)c2ccc(NS(=O)(=O)c3ccc4[nH]c(=O)[nH]c4c3)cc2)cc1`, 2.9%. To `O=C(COC(=O)C12CC3CC(CC(O)(C3)C1)C2)NC(=O)NCc1ccco1` belongs -3.4%; to `O=c1[nH]c(=S)[nH]c2scc(-c3ccc(Br)cc3)c12`, -20.7%. The value for `CCn1c(C)nc2cc(C(=O)N/N=C/c3cccc(O)c3O)ccc21` was 0.31%. For `CCn1c(C)nc2cc(C(=O)N/N=C/c3cccc(OC)c3O)ccc21`, the inhibition was 5.9%. The value for `O=C(O)c1cc(-c2cccc3ccccc23)nc2ccccc12` was -1.69%; that for `O=C(O)c1cc(-c2ccccc2)nc2ccccc12` was 1.29%. `COc1ccc(C(=O)N2CCN(c3ncccn3)CC2)cc1[N+](=O)[O-]`: the inhibition was -14.3%. To `O=C(NC(=S)Nc1ccc2oc(-c3ccncc3)nc2c1)c1ccccc1F` belongs 1.17%. To `O=C(N/N=C/c1c[nH]c2ccccc12)c1ccc(Cl)cc1` belongs 3.88%. Turning to `c1ccc(-c2cnc(-c3ccccc3)nn2)cc1`, the inhibition was 10%. To `Clc1ccc(-c2cnc3ccccc3n2)cc1` belongs -9.76%; to `c1ccc(-c2nnc(-c3ccccn3)s2)nc1`, -1.25%. The value for `Clc1ccc(OCc2nc(-c3ccccn3)n[nH]2)cc1` was 6.94%; that for `c1ccc(-c2nc3ccccc3[nH]2)nc1` was 13.8%.

Turning to `c1ccc(-c2nn[nH]n2)nc1`, the inhibition is -11.7%.

As to `c1ccc(-c2nc(-c3ccccn3)nc(-c3ccccn3)n2)nc1`, the inhibition was 7.93%.

On to `c1ccc(-c2ccncc2)nc1`, for which the inhibition is -0.28%.

`COc1ccc(C(C)=O)cc1CN(c1ccccc1OC)S(=O)(=O)c1cccs1`: the inhibition is 13.1%. The value for `Cc1cc(C)nc(SCc2ccc(C(=O)N/N=C/c3ccco3)cc2)n1` was -4.36%. Regarding `CCCNS(=O)(=O)c1cccc(C(=O)NC2CCCc3ccccc32)c1` (stereo unspecified), the inhibition was -1.43%. To `Cc1ccc(C)c(SCC(=O)NC2CCS(=O)(=O)C2)c1` (stereo unspecified) belongs -12.1%. As for `CCCCCCCCNC(=O)c1cnccn1`, the inhibition was -8.66%. In the case of `c1ccc(-c2nc(-c3ccccn3)no2)cc1`, the inhibition was -0.45%. The value for `c1ccc(-c2nc3ccccc3nc2-c2ccccn2)nc1` was 0.35%; that for `Nc1nc(N)nc(-c2ccccc2-c2nc(N)nc(N)n2)n1` was 21.3%; that for `c1ccc(-c2n[nH]c(-c3ccccn3)n2)cc1` was -0.5%. To `c1cc(-c2n[nH]c(-c3ccncc3)n2)ccn1` belongs -1.91%.

On to `CSc1nncc(-c2ccccc2)n1`, for which the inhibition is -2.08%. The value for `Nc1nc(N)nc(-c2ccccc2O)n1` was 1.67%; that for `c1ccc(-c2ccccn2)nc1` was -0.49%; that for `CCN(CC)S(=O)(=O)c1ccc(N2CCOCC2)c(NC(=O)COc2ccccc2C)c1` was -22.8%. The value for `CCc1nc2ccccc2n1Cc1cc(=O)n2cc(C)ccc2n1` was -1.64%; that for `CCOc1ccc(NC(=S)N2CCN(S(=O)(=O)c3ccccc3)CC2)cc1` was 24.8%. To `CC(C)(C)c1nnc(N/N=C/c2ccccc2)n(N)c1=O` belongs -3.79%. For `CC(C)(C)c1nnc(N/N=C/c2ccc(O)cc2)n(N)c1=O`, the inhibition was 6.15%. To `CC(C)(C)c1nnc(N/N=C/c2ccc(Br)cc2)n(N)c1=O` belongs -5.94%. The value for `CCc1nnc(N/N=C/c2cc(C)c(C)cc2C)n1N` was -3.56%.

`Cc1nnc(N/N=C/c2ccccc2O)n1N`: the inhibition is 9.93%. The value for `CCc1nnc(N/N=C/c2ccccc2F)n1N` was -9%; that for `Cc1ccc(CN2CCC(n3nccc3NC(=O)CCOc3ccccc3)CC2)cc1C` was -4.94%; that for `CCN1CCN(C(c2cc(OC)ccc2OC)c2nnnn2Cc2ccccc2)CC1` (stereo unspecified) was -5.45%. The value for `Cc1cn(CC(=O)NCc2ccc3c(c2)OCO3)c(=O)[nH]c1=O` was 0.05%; that for `Cc1ccc(C(=O)COC(=O)CNC(=O)c2cccs2)cc1C` was 3.9%; that for `Cc1ccc(CS(=O)Cc2ccc(C(=O)NCCc3ccccc3)o2)cc1` (stereo unspecified) was 3.5%. To `COc1ccc(N2CCN(C(=O)c3c(C)nn(-c4ccccc4)c3C)CC2)cc1` belongs 1.11%. Turning to `COc1ccc(C(=O)Nc2ccc(Cl)cc2C(=O)N2CCCC(C)C2)cc1OC` (stereo unspecified), the inhibition is -10.1%. Consider `O=S1(=O)[C@H]2CC3O[C@]2(C[C@@H]3c2ccc(F)cc2)CN1Cc1ccc(Cl)cc1`, for which the inhibition is -1.02%. To `COc1cc(C(=O)NC2CCN(Cc3nnnn3Cc3cccs3)CC2)cc(OC)c1OC` belongs -19%. The value for `CCCNc1ncnc2onc(C)c12` was -5.28%. For `Clc1cnc(Nc2cccnc2)c(Cl)c1`, the inhibition is -6.41%. The value for `Oc1cc(NCc2ccc(Cl)cc2)cc2cccnc12` was -7.85%; that for `c1ccc(-c2csc(Nc3cccnc3)n2)nc1` was 14.1%; that for `O=C(Nc1ccncc1)c1cc2ccccc2cc1O` was -5.8%. For the molecule `Oc1cc(Nc2ccccc2)cc2cccnc12`, the inhibition was 3.79%.

As to `Oc1cc(NCc2ccc(F)cc2)cc2cccnc12`, the inhibition is -7.28%. As for `CC(=O)c1ccccc1OCC(O)CN1CCN(c2ccccn2)CC1` (stereo unspecified), the inhibition was -18.6%. To `CCOc1ccccc1N(CC(=O)Nc1ccccc1C(=O)N1CCOCC1)S(C)(=O)=O` belongs -12.1%; to `COC(=O)c1ccccc1NC(=O)Nc1cccnc1`, -5.77%. To `CCOP(=O)(OCC)C(NC(=O)Nc1ccc(Cl)cc1)C(N)=O` (stereo unspecified) belongs -4.5%; to `COc1cccc2cc(C(=O)NCC3CCCO3)c(=O)oc12` (stereo unspecified), 6.96%. To `COc1ccc(/C(O)=C2\C(=O)C(=O)N(CCN3CCOCC3)C2c2ccccc2OC)cc1` (stereo unspecified) belongs -5.93%; to `CCc1cccc(NC(=O)CSCc2cc(=O)[nH][nH]2)c1`, 4.49%.
